Screening data: PubChem BioAssay, National Center for Advancing Translational Sciences (NCATS)
Only some compounds are listed: those with a hit (about 12% of all), similar ones and a draw of the others.
Sfp PPTase inh – Sfp phosphopantetheinyl transferase inhibition | 310,000 tested, 3.5% active | AID 1490 | Biochemical Sfp PPTase activity, qHTS | Potency, µM, for inactives: largest response in the series, negative = inhibition, actives largely listed as inhibitors | Q9F4F7;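 also: the enzyme is Sfp with the accession as filed and its product quenches rhodamine fluorescence; 0% = enzyme reaction without inhibitor and -100% = no enzyme wells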
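Step 1, compound plus 15 nM Sfp-PPTase, 15 min, room temperature. Step 2, add rhodamine-CoA (5 uM) and BHQ-2-YbbR (12.5 uM). Step 3, read 525/598 nm fluorescence at 0 and 30 min.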
BAZ2B inh – inhibitors of human BAZ2B bromodomain. Potency, µM (highest dose often 114 µM), inactives show at the top dose activity change, negative = inhibition, most hits filed as inhibitors. AID 504333. 360,000 tested, 4.4% active. Q9UIF8. AlphaScreen BAZ2B-H3K14Ac peptide displacement; also: % is scaled to controls: 0 for no effect and ±100 for the full control effect; nearly all actives have a fitted effect of over 60% in size
Target sequence (Q9UIF8 whole entry, looked up): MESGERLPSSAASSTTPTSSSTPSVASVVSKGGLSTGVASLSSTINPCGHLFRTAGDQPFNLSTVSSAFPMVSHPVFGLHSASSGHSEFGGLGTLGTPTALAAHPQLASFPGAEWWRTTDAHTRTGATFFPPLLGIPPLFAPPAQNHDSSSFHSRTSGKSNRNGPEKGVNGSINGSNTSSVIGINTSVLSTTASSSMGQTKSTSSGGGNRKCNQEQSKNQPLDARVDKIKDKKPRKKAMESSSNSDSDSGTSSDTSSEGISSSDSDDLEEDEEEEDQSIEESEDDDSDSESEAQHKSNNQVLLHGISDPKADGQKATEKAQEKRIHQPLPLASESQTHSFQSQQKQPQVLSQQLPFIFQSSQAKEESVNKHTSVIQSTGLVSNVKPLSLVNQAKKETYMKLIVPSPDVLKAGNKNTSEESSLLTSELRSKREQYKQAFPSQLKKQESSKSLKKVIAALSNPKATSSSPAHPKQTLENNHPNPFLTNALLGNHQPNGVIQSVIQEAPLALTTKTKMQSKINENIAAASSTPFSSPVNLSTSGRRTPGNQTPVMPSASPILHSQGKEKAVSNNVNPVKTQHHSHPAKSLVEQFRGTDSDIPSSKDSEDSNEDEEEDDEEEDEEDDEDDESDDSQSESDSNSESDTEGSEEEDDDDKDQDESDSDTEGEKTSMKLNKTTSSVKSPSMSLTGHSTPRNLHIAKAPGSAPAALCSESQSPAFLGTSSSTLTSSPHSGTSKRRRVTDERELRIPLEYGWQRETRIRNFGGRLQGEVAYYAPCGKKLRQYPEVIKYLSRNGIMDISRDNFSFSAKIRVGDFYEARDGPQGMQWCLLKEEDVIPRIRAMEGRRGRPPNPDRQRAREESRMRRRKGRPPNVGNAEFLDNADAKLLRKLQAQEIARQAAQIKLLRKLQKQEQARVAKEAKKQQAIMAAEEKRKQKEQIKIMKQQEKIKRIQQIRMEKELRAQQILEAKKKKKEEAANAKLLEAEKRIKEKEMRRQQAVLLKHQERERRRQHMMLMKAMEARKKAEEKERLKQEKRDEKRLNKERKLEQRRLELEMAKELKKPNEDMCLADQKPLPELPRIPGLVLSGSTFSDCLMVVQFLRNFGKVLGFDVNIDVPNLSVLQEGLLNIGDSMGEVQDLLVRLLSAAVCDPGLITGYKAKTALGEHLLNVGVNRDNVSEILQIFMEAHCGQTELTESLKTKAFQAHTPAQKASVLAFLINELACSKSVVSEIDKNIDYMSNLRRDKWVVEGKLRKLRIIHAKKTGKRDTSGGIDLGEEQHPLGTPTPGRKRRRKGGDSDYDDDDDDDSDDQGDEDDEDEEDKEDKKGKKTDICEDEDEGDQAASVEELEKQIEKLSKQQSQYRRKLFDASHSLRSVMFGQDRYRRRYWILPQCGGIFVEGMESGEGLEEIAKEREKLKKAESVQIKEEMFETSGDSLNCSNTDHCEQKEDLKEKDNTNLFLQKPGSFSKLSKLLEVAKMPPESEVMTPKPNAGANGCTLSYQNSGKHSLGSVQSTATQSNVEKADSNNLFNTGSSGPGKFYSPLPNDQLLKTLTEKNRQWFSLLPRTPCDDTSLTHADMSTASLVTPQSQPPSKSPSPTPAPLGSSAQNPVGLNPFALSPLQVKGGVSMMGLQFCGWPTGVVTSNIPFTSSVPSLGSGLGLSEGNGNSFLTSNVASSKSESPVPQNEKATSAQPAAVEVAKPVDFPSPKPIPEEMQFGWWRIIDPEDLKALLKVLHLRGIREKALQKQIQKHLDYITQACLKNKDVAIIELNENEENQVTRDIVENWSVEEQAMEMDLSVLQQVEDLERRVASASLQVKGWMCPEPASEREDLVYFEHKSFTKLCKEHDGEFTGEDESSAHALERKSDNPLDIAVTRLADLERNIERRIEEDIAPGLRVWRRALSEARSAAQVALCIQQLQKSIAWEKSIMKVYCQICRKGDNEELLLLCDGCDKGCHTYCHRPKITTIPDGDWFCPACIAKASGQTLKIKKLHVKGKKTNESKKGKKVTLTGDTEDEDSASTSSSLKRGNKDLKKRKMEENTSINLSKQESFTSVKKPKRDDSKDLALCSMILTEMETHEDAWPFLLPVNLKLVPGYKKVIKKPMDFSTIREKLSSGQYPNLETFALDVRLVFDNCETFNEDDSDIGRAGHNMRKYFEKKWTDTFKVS
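BAZ2B (50 nM) with biotin-H3(5-23)K14Ac peptide (50 nM) in PBS pH 7.4, 0.01% Tween-20, preformed 30 min, then compound 30 min at room temperature; top concentration 110uM. AlphaScreen streptavidin donor/nickel chelate acceptor beads (10 ug/mL final), 20 min dark, signal read.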
JMJD2A Tudor inh – JMJD2A Tudor domain (human) inhibition; O75164; Potency, µM (series often up to 114 µM), for inactives: top-dose activity change, negative = inhibition, usual class: inhibitors; 390,000 tested, 4.4% active; AlphaScreen JMJD2A-Tudor / H3K4me3 peptide binding; also: % is scaled to controls: 0 for no effect and ±100 for the full control effect; nearly all actives have a fitted effect of over 50% in size
L3MBTL1 block – L3MBTL1 (human) inhibition; Q9Y468; AlphaScreen L3MBTL1–H3K9me1 peptide binding; Potency, µM (series often up to 57.1 µM), for inactives: at the top dose activity, negative = inhibition, usual class: inhibitors; 230,000 tested, 0.66% active; AID 485360; also: % is scaled to controls: 0 for no effect and ±100 for the full control effect; nearly all actives have a fitted effect of over 60% in size
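L3MBTL1 50 nM + b-AHA-H3(1-15)K9me1 75 nM, 30 min RT; compound added, 30 min RT; streptavidin donor/Ni-chelate acceptor beads 10 ug/mL each final, 30 min RT dark; AlphaScreen read.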
HP1b binding inh – HP1-beta chromodomain-methylated histone interaction inhibition. Potency, µM (titrated, usually from 114 µM), for inactives: at the highest dose activity change, negative = inhibition, hits mostly inhibitors. AlphaScreen HP1-beta / biotin-H3K9me3 peptide binding. 390,000 tested, 0.56% active. AID 540317; also: nearly all actives have a fitted effect of over 70% in size
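HP1-beta protein (50 nM final) preincubated 30 min at room temperature with biotinylated H3(1-18)K9me3 peptide (50 nM) in PBS pH 7.4, 0.01% Tween-20, then compound added for 30 min. AlphaScreen streptavidin donor/nickel chelate acceptor beads (10 ug/mL final), 30 min dark, luminescence read.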
G9a block – G9a (human) methyltransferase inhibition | Q96KQ7 | G9a H3K9 monomethylation, AlphaScreen, 2 h | Potency, µM (highest dose often 102 µM), for inactives: at the highest dose activity, negative = inhibition, most hits filed as inhibitors | 350,000 tested, 8.8% active; also: % is scaled to controls: 0 for no effect and ±100 for the full control effect; nearly all actives have a fitted effect of over 75% in size
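Using a bead-based AlphaScreen, monomethylated H3K9 product from 2 h room-temperature reactions (G9a 20 nM, peptide 500 nM, SAM 20 uM) was detected with 0.5 ug/mL rabbit anti-H3K9me1 antibody.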
The depositor's hits bear a star; ? = inconclusive; · = no result given; ! = not active in a repeat; [ ] = another dose, or the depositor's remark. Calls follow the shape of the dose curve; as a rule, active = well fitted curve in the direction sought with a large enough effect; inconclusive = small, poorly fitted or top-dose-only effect, or another doubt; inactive = no such curve, though single readings can be large; an effect the other way counts as inactive or inconclusive. Potency is read from the fitted curve at half-maximal effect.

SMILES	Sfp PPTase inh	BAZ2B inh	JMJD2A Tudor inh	L3MBTL1 block	HP1b binding inh	G9a block
CN1CCN(/N=C/c2c(O)n(C)c(=O)n(C)c2=O)CC1	-12.2%	-11.8%	-8.1%[57.1 µM]	?	17.6%	28.2µM*
CCOC(=O)C1(CCCc2ccccc2)CCN(C2CCCC2)CC1	2.5%	?	-9.8%	-8.3%	23.4%	-1.6%
CCc1ccc(/C=C(/C#N)C(N)=S)cc1	?	?	-34.0%	-4.0%	?	8.91µM*
COc1ccc(NC(=O)N2CC3(CCN(C(=O)Oc4ccccc4)CC3)C2)cc1	10.5%	·	·	·	·	-9.2%[12.7 µM]
O=C1NC(=S)NC(=O)C12C(c1ccc(F)cc1)NC(=S)NC2c1ccc(F)cc1 (stereo unspecified)	39.8µM*	-10.8%	-22.2%	·	24.7%	?
C[C@]12CC[C@H]3C(=CCc4cc(O)ccc43)[C@@H]1CCC2=O	-7.3%	1.1%	-22.1%	0.6%	25.7%	-18.2%[59 µM]
CC(=O)N1N=C(c2c(O)n(C)c(=O)n(C)c2=O)CC1c1ccccc1 (stereo unspecified)	-15.5%	-21.9%	-29.2%	3.6%	54.7%	39.8µM*
COc1ccc(N=Cc2c(O)n(-c3ccc(C)cc3)c(=O)[nH]c2=O)cc1	1.2%	5.4%	-7.0%	10.5%	57.1%	8.8%
CN(C)C1C(=O)C(C(N)=O)=C(O)[C@@]2(O)C(=O)C3=C(O)c4c(O)ccc(Cl)c4[C@](C)(O)C3CC12 (stereo partly specified)	-59.5%	·	·	·	·	?
O=C1c2ccccc2C(=O)c2c1ccc1c(=O)n(-c3ccccc3)[nH]c21	2.2%	-25.8%	-21.2%	-6.7%	-5.8%	3.16µM*
COc1ccc(OC)c(-n2c(O)c(C=Nc3c(C)n(C)n(-c4ccccc4)c3=O)c(=O)[nH]c2=S)c1	44.7µM*	-11.6%	?	-2.8%	38.8%	·
NC(N)=NOCC[C@H](N)C(=O)O	-1.2%	·	·	·	·	31.6µM*!
COc1cccc2c1C13CC[N+]4(CC5CC5)CO[C@]1(CCC(=O)C3)C4C2	20.8%	·	·	·	·	20.5%[59 µM]
O=C(/C=C\c1ccc(Cl)cc1)N[C@@]12CCC(=O)[C@@H]3Oc4c(O)ccc5c4[C@@]31CCN(CC1CC1)[C@@H]2C5	17.7%	·	·	·	·	·
O=C(NCCSc1c(-c2ccccc2)[nH]c2ccccc12)c1ccc(S(=O)(=O)N2CCOCC2)cc1	·	-13.6%	-18.4%	·	22.5%	?
CCCCn1c(C)c(C(=O)OCC)c2c(CN3CCOCC3)c(O)ccc21	-21.4%	-38.3%	?	·	-8.8%	?
O=C(NC1CC1)c1cc(-c2ccco2)nc2ccccc12	44.7µM*	10µM*	8.91µM*	·	17.8µM*	10µM*
CC(=O)N1CCCSC1=Nc1ccccc1	10.1%	-11.9%	2.1%	-5.2%	39.6%	-0.1%
O=C(O)c1ccc2c(c1)C1C(Cl)C(Sc3ccccc3[N+](=O)[O-])CC1C(c1cccc([N+](=O)[O-])c1)N2 (stereo unspecified)	?	17.8µM*	-21.8%[11.4 µM]	22.4µM*	39.8µM*	20µM*
CNC(=O)[C@H]1C[C@@H]1[C@H](NP(=O)(c1ccccc1)c1ccccc1)c1ccccc1	19.4%	·	·	·	·	·
Cc1ccc2c(c1)CC1(CN2C)C(=O)NC(=O)N(c2ccc(C)c(C)c2)C1=O (stereo unspecified)	-8.4%	-22.6%	-16.5%	-1.9%	33.6%	8.91µM*
FC(F)(F)c1ccc(CNCCc2c[nH]c3ccccc23)cc1	-0.1%	?	?	-4.6%	10.3%	13.2%
CCc1ccc(N2C(=O)NC(=O)/C(=C/c3ccsc3)C2=O)cc1	50.1µM*	2.2%	·	·	·	39.8µM*
CS(=O)(=O)NNP(=O)(NNS(C)(=O)=O)NC(=O)c1ccccc1	2.3%	-9.9%	6.1%	-10.2%	31.4%	56.2µM*
O=C(Nc1ccc(Cl)c(C(F)(F)F)c1)c1ccc2c(c1)CCN2S(=O)(=O)c1ccccc1	·	2.2%	5.7%	·	63.8%	8.1%[59 µM]
SMILES	Sfp PPTase inh	BAZ2B inh	JMJD2A Tudor inh	L3MBTL1 block	HP1b binding inh	G9a block
CN1CCCN(C(=O)COc2ccccc2)CC1	13.6%	-2.4%	12.1%	·	31.5%	·
Cc1oc(-c2ccccc2Cl)nc1CN1C(=O)CN=C(c2ccccc2)c2ccccc21	-18.7%	?	?	-2.1%	4.3%	39.8µM*
Cc1ccc(-c2nc3c(=O)n(C)c(=O)nc-3n(C)n2)cc1	·	·	10.0%[57.1 µM]	·	5.8%[57 µM]	·
CN1C(=O)/C(=C\c2ccc(N3CCCCCC3)cc2)C(=O)NC1=S	?	?	?	-15.3%	-3.4%	28.2µM*
CN(Cc1ccccc1)C(=O)c1ccc(NC(=O)C2CCN(C(=O)OC(C)(C)C)CC2)cc1	·	·	?	0.2%	-12.2%	·
COc1ccc(OC)c(N2C(=O)NC(=O)/C(=C/c3ccc([N+](=O)[O-])s3)C2=O)c1	10µM*	39.8µM*	28.2µM*	·	31.6µM*	11.2µM*
CS(=O)(=O)NNP(=O)(NNS(C)(=O)=O)NC(=O)c1ccc(Br)cc1	6.7%	-14.2%	-17.1%	4.1%	44.4%	44.7µM*
C[C@](O)(CS(=O)(=O)c1ccc(F)cc1)C(=O)Nc1ccc(C#N)c(C(F)(F)F)c1	11.8%	·	·	·	·	?
CCCC(=O)OC(C(Cl)(Cl)Cl)P(=O)(OC)OC (stereo unspecified)	10.2%	·	·	·	·	-16.9%[59 µM]
CCc1ccc(-n2c(O)c(/C=N/NC(=O)c3ccncc3)c(=O)[nH]c2=O)cc1	21.6%	56.2µM*	?	-24.3%	19.4%	8.3%
Cc1ccc(C[N+](C)(C)C)o1	-1.3%	·	·	·	·	2.1%[59 µM]
CC(C)Oc1ccc(Cc2c(O)[nH]c(=O)[nH]c2=O)cc1	-14.3%	2.3%	-14.5%	-13.7%	18.2%	-7.2%[59 µM]
